# Source: PubChem BioAssay
# AID504770: growth inhibitors of E. coli YBA685 in a screen for V. cholerae RctB (chromosome II replication) inhibitors | AID 504770 | z-score (concentration not given with the values) | actives 0.27% (n = 130,000) | E. coli YBA685 rctB-dependent plasmid, OD600 growth, 3 h; hits give low values; in the data active = z-score below about -2, passing the limit was not always enough
# MenB inh: blocks the Mycobacterium tuberculosis MenB enzyme. P9WNP5. MenB enzyme assay, absorbance read-out. inhibition, % (test concentration not listed). actives 0.43% (n = 100,000); in the data active = inhibition above about 21%, passing the limit was not always enough
# Target sequence (P9WNP5 whole entry, looked up): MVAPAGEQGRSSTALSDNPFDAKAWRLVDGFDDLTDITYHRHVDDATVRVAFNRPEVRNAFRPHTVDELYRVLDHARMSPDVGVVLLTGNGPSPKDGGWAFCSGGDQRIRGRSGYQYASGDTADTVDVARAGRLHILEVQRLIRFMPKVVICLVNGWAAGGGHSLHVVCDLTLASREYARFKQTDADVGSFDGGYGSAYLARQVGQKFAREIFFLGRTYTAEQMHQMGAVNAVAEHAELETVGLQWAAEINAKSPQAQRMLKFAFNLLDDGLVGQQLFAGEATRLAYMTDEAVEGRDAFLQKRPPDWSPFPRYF
# Mtb MbtI inh: inhibitors of Mycobacterium tuberculosis siderophore enzyme MbtI. P9WFX0. purified MbtI enzyme, fluorescence intensity read-out. inhibition, % (concentration not given with the values). actives 0.89% (n = 100,000). AID 493033; in the data active = inhibition mostly above about 56%, no sharp cut-off; inactive = mostly below about 77%
# PV pol inh: poliovirus RNA polymerase inhibition. P03300. AID 588519. % elongation, % (compound at 16.7 µg/mL). actives 0.66% (n = 150,000). poliovirus polymerase elongation, fluorescence polarization; hits give low values; in the data active = % elongation below about 90%
# The depositor's hits bear a star; / = no result given; + = active, no number. The list is not random: actives were taken first. Their share in the collection is about 1.5%.
SMILES,AID504770,MenB inh,Mtb MbtI inh,PV pol inh
COc1ccc(NC(=O)c2cc3ccc(O)cc3o/c2=N\O)cc1,-0.15,32.1*,8.3,101.0
O=C(Sc1ccc(Cl)cc1)c1cnn(-c2ccccc2)c1C(F)(F)F,-0.3,-21.4,53.7*,105.0
S=c1[nH]ncn1/N=C/c1ccccc1,0.65,7.5,86.1*,100.0
CSC1=NC(C)(C)Cc2c(C)cccc21,-0.65,0.2,/,90.0*
O=C(CSc1ncnc2[nH]ncc12)CSc1ncnc2[nH]ncc12,-1.15,+,10.1,100.0
Cc1ccc(NC(=O)Cn2c(=O)/c(=C3\C(=O)Nc4ccccc43)s/c2=C\C#N)cc1,-0.05,-18.1,-5.5,109.0
O=S1(=O)N=C(N2CCCC(C(F)(F)F)C2)c2ccccc21 (stereo not given),-0.6,-1.4,-0.5,103.0
COc1ccc(NC(=O)c2cc3ccc(O)cc3oc2=Nc2ccc(C(=O)O)cc2)cc1,0,-89.5,6.5,107.0
CCC(C)N1C(=O)/C(=C\c2cnn(-c3ccccc3)c2)C(=O)NC1=S (stereo not given),-1.15,-29.5,80.2*,99.0
Clc1ccc(CSc2ncccn2)cc1,-0.8,-0.6,20.1,103.0
CC1(C)C=C(O)C(C2(O)C(=O)c3ccccc3C2=O)C(=O)C1 (stereo not given),-1,-27.8,/,19.0*
O=C(O)CC1C(=O)NN=C2c3ccccc3N=CN21 (stereo not given),-0.65,-20.4,26.4,78.0*
Cc1ccc(C2=NN(C(=O)COC(=O)c3c(-c4ccccc4)noc3C)C(c3ccco3)C2)cc1 (stereo not given),0.3,-32.6,10.5,101.0
O=C(CCCc1ccccc1)Nc1scc2c(=O)oc3ccccc3c12,1.3,8.5,/,79.0*
CN(C)c1ccc(/C=N/N=C2/C(=N/O)CCc3nonc32)cc1,-0.9,-44.3,3.3,98.0
CCOC(=O)c1c(NC(=O)c2cc(-c3ccc(Br)cc3)on2)sc(C)c1C,/,/,/,89.0*
Cc1cc(C)c(Nc2nn3c(=O)c4cc5c(cc4nc3s2)OCO5)c(C)c1,/,/,/,87.0*
COC(=O)c1sc2nc[nH]c(=O)c2c1CC(=O)O,1.7,-26.0,35.4,/
Cc1ccc2nc(NCc3ccccc3)[nH]c2c1,-2.2*,4.2,-11.4,102.0
NC(=S)c1sccc1CS(=O)c1ccc(Cl)cc1 (stereo not given),-0.7,1.6,58.6*,107.0
COc1ccc(N2CC(NC(=O)/C=C\c3ccc4c(c3)OCO4)CC2=O)cc1OC (stereo not given),/,/,/,105.0
Cc1cc(=O)[nH]c(SCC(=O)c2ccc3c(c2)NC(=O)CO3)n1,-0.35,16.0,28.6,103.0
O=C(O)CN=C1NC2(CCCC2)Cc2ccccc21,1.3,33.8*,-1.2,100.0
CC1CC(OCC(O)CN)CC(C)(C)C1 (stereo not given),-2.15*,-0.9,-2.2,104.0
c1cc(OCc2nc3ccccc3s2)cc(-n2cnnn2)c1,0.1,-6.4,4.2,99.0
SMILES,AID504770,MenB inh,Mtb MbtI inh,PV pol inh
NC(=S)NCCc1ccccc1,-0.25,-49.9,83.0*,86.0*
O=C(Cn1cnc2c(nc3n2CCCCC3)c1=O)NC1CCCCCC1,-2.1*,-18.3,6.8,102.0
CCn1c(NCc2ccccc2)nc2ccccc21,0.4,38.1*,1.6,100.0
O=C(c1ccc2occc2c1)N1CC=C(c2ccccc2)CC1,1.95,/,/,/
O=C1C=CC(=O)N1CCc1ccc(Cl)cc1,-1.8,-6.8,100.5*,101.0
CC(NC1CCN(C)CC1)c1ccccc1 (stereo not given),-0.45,26.2,-3.2,99.0
c1ccc2nc(Sc3ncn[nH]3)c(Sc3ncn[nH]3)nc2c1,0.35,-16.4,/,85.0*
O=C(CSc1nc2ccccc2s1)c1ccc[nH]1,0.3,-42.8,9.6,58.0*
Cc1ccc(-n2[nH]c(=O)c(N=O)c2O)cc1C,-0.3,-28.0,17.0,78.0*
Cc1sc2nc3n(c(=O)c2c1-c1ccccc1)CCC3,-2.8,-19.4,87.4,76.0*
Cn1ccnc1S/C=C/C(=O)c1ccc(Cl)cc1,-0.3,5.3,59.0*,99.0
c1ccc2[nH]c(SN3CCCCC3)nc2c1,0.1,-8.0,96.8*,100.0
COC(=O)c1c(-c2cccs2)csc1NC(=O)c1ccc(Cl)cc1,/,/,/,67.0*
O=C(O)c1cc(-c2ccc(F)cc2)on1,-0.8,47.4*,/,98.0
COc1ccc(C2CC(=O)C=C(NCC(C)C)C2)cc1 (stereo not given),-0.55,/,-0.7,/
N#CCn1cc(/C=C2\C(=O)NC(=O)N(c3cccc(F)c3)C2=O)c2ccccc21,1.85,-23.7,74.2*,101.0
